# Bioassay records from PubChem BioAssay.
# Cruzain noTriton: qHTS Assay for Promiscuous and Specific Inhibitors of Cruzain (without detergent); Cruzipain (Trypanosoma cruzi), P25779; purified cruzain, Z-FR-AMC fluorescence, no detergent; Potency, µM, for inactives: max response, negative = inhibition, hits mostly inhibitors; 200,000 tested, 2.3% active; AID 1476, 2009;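 also: plate controls were enzyme without inhibitor for no effect and buffer without enzyme for full effect; nearly all actives have a fitted effect of over 40% in size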
# Target sequence (P25779 123-467 limits assumed): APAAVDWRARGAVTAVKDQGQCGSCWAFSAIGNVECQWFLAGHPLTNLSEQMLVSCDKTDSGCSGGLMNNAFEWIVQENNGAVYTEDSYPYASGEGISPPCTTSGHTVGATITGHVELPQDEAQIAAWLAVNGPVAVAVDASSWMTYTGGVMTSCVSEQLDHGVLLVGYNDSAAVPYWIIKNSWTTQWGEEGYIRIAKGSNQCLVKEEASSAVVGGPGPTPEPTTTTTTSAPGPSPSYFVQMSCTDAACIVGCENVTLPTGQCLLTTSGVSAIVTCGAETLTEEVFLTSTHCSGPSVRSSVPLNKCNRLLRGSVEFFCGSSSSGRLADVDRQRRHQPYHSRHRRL
#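 Detergent-free condition (0.00005% Triton X-100) in acetate buffer pH 5.5 with DTT. 1.5 nM enzyme and compound were pre-mixed 15 min, then 2 uM Z-FR-AMC substrate added; reaction progress from fluorescence change between first and third reads (60 s).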
# Cruzain Triton: qHTS Assay for Promiscuous and Specific Inhibitors of Cruzain (with detergent) | Cruzipain (Trypanosoma cruzi), P25779 | 200,000 tested, 0.43% active | Potency, µM, without a hit: max response, negative = inhibition, usual class: inhibitors | purified cruzain, Z-FR-AMC fluorescence, 0.01% Triton | AID 1478, 2009;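 also: plate controls were neutral wells for no effect and buffer without enzyme for full effect; nearly all actives have a fitted effect of over 40% in size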
#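 Cruzain (1.5 nM) preincubated 15 min at RT with compound in 100 mM sodium acetate pH 5.5, 5 mM DTT, 0.01% Triton X-100. Reaction started with 2 uM Z-FR-AMC; AMC fluorescence (ex 360/em 450 nm) change over 60 s gave rate.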
# * hit, by the source's call; ? = inconclusive. Only some compounds are listed: those with a hit (about 2.6% of all), similar ones and a draw of the others. Calls follow the shape of the dose curve; as a rule, active = well fitted curve in the direction sought with a large enough effect; inconclusive = small, poorly fitted or top-dose-only effect, or another doubt; inactive = no such curve, though single readings can be large; an effect the other way counts as inactive or inconclusive. Potency is read from the fitted curve at half-maximal effect.
SMILES,Cruzain noTriton,Cruzain Triton
COc1cc(/C=N/Nc2snc(SC)c2C#N)ccc1O,-28%,0%
COc1ccc(N=C2SC(CC(=O)Nc3ccc(OC)cc3OC)C(=O)N2C)cc1 (stereo not drawn),?,-4%
Cc1cc(-c2ccc(Cl)cc2)n2nc(N)nc2n1,12%,-10%
O=C1CC(N2CCN(c3ccccc3Cl)CC2)C(=O)N1c1ccccc1 (stereo not drawn),10%,0%
COc1ccc(N2CCC(CNS(=O)(=O)c3cccc(C(F)(F)F)c3)C2)cc1 (stereo not drawn),25µM*,-5%
O=C(Nc1ccc2nc(-c3ccco3)c(-c3ccco3)nc2c1)N1CCCCCC1,2µM*,14µM*
CCNc1nc(SC(C(C)=O)C(C)=O)nc(N(C)C)n1,-2%,5%
OC[C@@H]1[C@@H](c2ccccc2)C(c2cccc(Cl)c2)=NN1c1ccccc1,25µM*,2%
CCOC(=O)C1CCCN(C(=O)c2c(C)nn(-c3ccc(F)cc3)c2-n2cccc2)C1 (stereo not drawn),?,-1%
N#CC1=C(N)SC(N)=C(C#N)C1c1cccc(Oc2ccccc2)c1,25µM*,-18%
Cc1ccc(S(=O)(=O)c2cc3c(=O)n4ccccc4nc3n(Cc3ccco3)c2=N)cc1C,-25%,6%
Cc1cc(C)cc(OCC(=O)Nc2ccc3c(c2)C(=O)c2ccccc2C3=O)c1,25µM*,-1%
Cc1cc(-c2csc(NC(=O)c3ccc(=O)n(C)n3)n2)c(C)n1CC1CCCO1 (stereo not drawn),?,-9%
Cc1cc2oc(=O)cc(CN3CCOCC3)c2cc1C,-9%,0%
C[C@@H](C(=O)Nc1ccc2ccccc2c1)[C@@H]1C[C@@]1(C)[C@@H](NC(=O)c1ccccc1)c1ccccc1,?,-2%
COC(=O)c1ccc(-n2c(C)cc(C(=O)COC(=O)CC3Sc4ccccc4NC3=O)c2C)cc1 (stereo not drawn),25µM*,-4%
CSc1ccc(/C=C/C(=O)c2ccc(NC(C)=O)cc2)cc1,?,-14%
COC(=O)CCCC1=CC2=C(c3ccccc3)C(=O)C(C)(OC(=O)C3CCCC3)C(=O)C2=CO1 (stereo not drawn),8%,0%
Cc1ccc(O)c(C(=O)c2cnc3c(c2)CN(C)C(=O)N3)c1,-12%,-4%
CCOC(=O)c1c(-c2ccccc2)oc2ccc(NS(=O)(=O)c3cc(C)c(C)cc3C)cc12,7.9µM*,-3%
COc1cc(SC#N)ccc1N=Cc1c(C)[nH]n(-c2ccc(Cl)cc2)c1=O,20µM*,0%
O=C(O)[C@H](C1NCCS1)N1Cc2ccccc2C1 (stereo partly drawn),1%,10%
CCc1ccc(OCC(=O)NCc2nc(-c3cccc(C)c3)no2)c(Br)c1,-2%,1%
CC(C)CNc1nc(Oc2ccc(OCC(N)=O)nn2)nc(N2CCOCC2)n1,-1%,0%
COc1cc2c(cc1NC(=O)CSc1nccn1C)oc1ccccc12,8%,-11%
SMILES,Cruzain noTriton,Cruzain Triton
Brc1ccc(/C=C/C=N/Nc2nc3ccccc3s2)cc1,4µM*,-1%
CCc1c(C)nc(SCc2nc(-c3ccccc3)no2)[nH]c1=O,-6%,0%
O=C(N/N=C\c1ccc(CNS(=O)(=O)c2ccc(Cl)cc2)o1)C(=O)Nc1ccc(Oc2ccccc2)cc1,7.9µM*,-1%
CCOc1ccc(C2=C(C=Nc3c(C)n(C)n(-c4ccccc4)c3=O)C(c3ccc(F)cc3)c3ccccc3O2)cc1 (stereo not drawn),3.2µM*,4%
CC(=O)c1sc(N/N=C\c2cccc(Br)c2)nc1C,0.2µM*,13µM*
Nc1c(-c2cccs2)cnn1-c1nc(-c2ccc(F)cc2)cs1,-21%,6%
O=c1oc2cc(OCc3c(F)cccc3Cl)ccc2cc1-c1ccccn1,23%,0%
CCCOc1ccc(OC(=O)c2cn(-c3ccc(OC)cc3)c(=O)c3ccccc23)cc1,-12%,-2%
Cc1ccc(-c2cc(-c3ccccc3O)nc(N/N=C/c3cccnc3)n2)cc1,25µM*,3%
Cc1cccc(CSc2nc3c(c(-c4cccs4)c2C#N)CN(C)CC3)c1,-23%,-6%
O=c1oc2ccccc2cc1-c1nc(-c2cccc(Cl)c2)cs1,-1%,0%
O=C(NCCc1ccccc1)C(=O)NCC(c1cccs1)S(=O)(=O)c1cccs1 (stereo not drawn),0%,2%
Cc1cccc(N2CCN(C(=O)c3ccc4nc(-c5ccco5)c(-c5ccco5)nc4c3)CC2C)c1 (stereo not drawn),2%,-2%
Cc1cc2c(cc1S(=O)(=O)Nc1cc(C(F)(F)F)cc(C(F)(F)F)c1)OCC(=O)N2,16%,-9%
CCN(CC)c1ccc(S(=O)(=O)Nc2cc(Cl)ccc2Cl)cc1NC(=S)NC(=O)C1CCCC1,32µM*,-2%
CC1CC(C)CN(c2ccc(-n3cnnn3)cc2[N+](=O)[O-])C1 (stereo not drawn),3%,-6%
O=c1c(CCc2ccccc2)nc2cncnc2n1Cc1ccccc1Cl,3.2µM*,-5%
CCOC(=O)CC1C(=O)NCCN1C(=O)c1cc2c(=O)n3cccc(C)c3nc2s1 (stereo not drawn),8%,-19%
COc1ccc(NC(=O)N2CCCC3(CCN(C(C)=O)CC3)C2)cc1,12%,2%
